Measurements reported in PubChem BioAssay AID1159580 (chemical genetic matrix, 2015).
The campaign covered roughly 5,500 compounds. About 2,000 (36%) were called active. Not shown: some 18% with an inconclusive outcome. No stated cut-off is given here; in the data, active means normalized growth mostly below about 0.91 (no sharp cut-off); inconclusive means no clear call, values can overlap the other calls; inactive means mostly above about 0.92. Some of the results follow.

Assay: chemical genetic growth profiling, strain panel (AID 1159580);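 further: tested at 20 µM; growth read once vehicle control cultures reached saturation at 30 °C; 1 = growth at the plate median or of vehicle wells; lower values mean less growth of the strain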
Conditions: growth OD

Measured: normalized growth

CC1(C)C(C(Cl)Cl)C2(Cl)C(Cl)C(Cl)C1(Cl)C2(Cl)Cl (centres undefined)
inactive: S. cerevisiae deletion strains, locus YJR043C, strain POL32, hits give low values 0.978 | S. cerevisiae deletion strains, locus YJR075W, strain HOC1, hits give low values 0.985 | S. cerevisiae deletion strains, locus YKL009W, strain mrt4, hits give low values 0.965 | S. cerevisiae deletion strains, locus YKL068W, hits give low values 0.983 | S. cerevisiae deletion strains, locus YKL085W, strain MDH1 (second series), hits give low values 0.973 | S. cerevisiae deletion strains, locus YKL085W, strain MDH1, hits give low values 0.973 | S. cerevisiae deletion strains, locus YKL160W, strain elf1, hits give low values 0.969 | S. cerevisiae deletion strains, locus YKL190W, strain CNB1, hits give low values 0.997 | S. cerevisiae deletion strains, locus YKR001C, strain vps1, hits give low values 0.964 | S. cerevisiae deletion strains, locus YKR026C, strain gcn3, hits give low values 0.989 | S. cerevisiae deletion strains, locus YKR091W, strain srl3, hits give low values 0.985 | S. cerevisiae deletion strains, locus YLL001W, strain dnm1, hits give low values 0.994 | S. cerevisiae deletion strains, locus YLL026W, hits give low values 0.981 | S. cerevisiae deletion strains, locus YLL041C, strain sdh2, hits give low values 0.989 | S. cerevisiae deletion strains, locus YLR027C, strain aat2, hits give low values 0.97 | S. cerevisiae deletion strains, locus YLR039C, strain RIC1, hits give low values 0.883 | S. cerevisiae deletion strains, locus YLR058C, strain SHM2, hits give low values 0.983 | S. cerevisiae deletion strains, locus YLR102C, strain apc9, hits give low values 0.979 | S. cerevisiae deletion strains, locus YLR221C, strain rsa3, hits give low values 0.961 | S. cerevisiae deletion strains, locus YLR258W, strain gsy2, hits give low values 0.975 | S. cerevisiae deletion strains, locus YLR262C, strain YPT6, hits give low values 0.884 | S. cerevisiae deletion strains, locus YLR268W, strain sec22, hits give low values 0.97 | S. cerevisiae deletion strains, locus YLR320W, strain mms22, hits give low values 0.878 | S. cerevisiae deletion strains, locus YLR330W, strain CHS5, hits give low values 0.991 | S. cerevisiae deletion strains, locus YLR342W, strain FKS1 (second series), hits give low values 0.913 | S. cerevisiae deletion strains, locus YLR342W, strain FKS1, hits give low values 0.964 | S. cerevisiae deletion strains, locus YLR357W, strain rsc2, hits give low values 0.993 | S. cerevisiae deletion strains, locus YLR370C, strain arc18, hits give low values 0.991 | S. cerevisiae deletion strains, locus YLR371W, strain rom2, hits give low values 0.968 | S. cerevisiae deletion strains, locus YLR384C, strain iki3, hits give low values 0.974 | S. cerevisiae deletion strains, locus YLR418C, strain cdc73, hits give low values 0.879 | S. cerevisiae deletion strains, locus YML016C, strain PPZ1, hits give low values 0.986 | S. cerevisiae deletion strains, locus YML032C, strain rad52, hits give low values 0.956 | S. cerevisiae deletion strains, locus YML120C, strain ndi1, hits give low values 0.983 | S. cerevisiae deletion strains, locus YML124C, strain tub3, hits give low values 0.976 | S. cerevisiae deletion strains, locus YMR058W, strain fet3, hits give low values 0.991 | S. cerevisiae deletion strains, locus YMR078C, strain ctf18, hits give low values 0.953 | S. cerevisiae deletion strains, locus YMR125W, strain sto1, hits give low values 0.995 | S. cerevisiae deletion strains, locus YMR129W, hits give low values 0.972 | S. cerevisiae deletion strains, locus YMR205C, strain PFK2, hits give low values 0.883 | S. cerevisiae deletion strains, locus YMR223W, strain ubp8, hits give low values 0.963 | S. cerevisiae deletion strains, locus YMR231W, strain pep5, hits give low values 0.977 | S. cerevisiae deletion strains, locus YMR263W, strain SAP30, hits give low values 0.988 | S. cerevisiae deletion strains, locus YMR307W, strain GAS1, hits give low values 0.967 | S. cerevisiae deletion strains, locus YNL067W, strain RPL9B, hits give low values 0.993 | S. cerevisiae deletion strains, locus YNL128W, strain TEP1, hits give low values 0.992 | S. cerevisiae deletion strains, locus YNL153C, strain GIM3, hits give low values 0.988 | S. cerevisiae deletion strains, locus YNL209W, strain ssb2, hits give low values 0.979 | S. cerevisiae deletion strains, locus YNL233W, strain BNI4, hits give low values 0.999 | S. cerevisiae deletion strains, locus YNL248C, strain rpa49, hits give low values 0.99 | S. cerevisiae deletion strains, locus YNL250W, strain rad50, hits give low values 0.95 | S. cerevisiae deletion strains, locus YNL271C, strain bni1, hits give low values 0.975 | S. cerevisiae deletion strains, locus YNL298W, strain CLA4, hits give low values 0.958 | S. cerevisiae deletion strains, locus YNL322C, strain KRE1 (second series), hits give low values 0.979 | S. cerevisiae deletion strains, locus YNL322C, strain KRE1, hits give low values 0.987 | S. cerevisiae deletion strains, locus YNR049C, strain mso1, hits give low values 0.985 | S. cerevisiae deletion strains, locus YNR052C, strain pop2, hits give low values 0.963 | S. cerevisiae deletion strains, locus YOL006C, strain TOP1, hits give low values 0.926 | S. cerevisiae deletion strains, locus YOL012C, strain htz1 1.18 | S. cerevisiae deletion strains, locus YOL147C, strain pex11, hits give low values 0.973 | S. cerevisiae deletion strains, locus YOR001W, strain rrp6, hits give low values 0.995 | S. cerevisiae deletion strains, locus YOR061W, strain CKA2, hits give low values 0.992 | S. cerevisiae deletion strains, locus YOR069W, strain VPS5, hits give low values 0.985 | S. cerevisiae deletion strains, locus YOR070C, strain gyp1, hits give low values 0.991 | S. cerevisiae deletion strains, locus YOR080W, strain dia2, hits give low values 0.974 | S. cerevisiae deletion strains, locus YOR083W, strain WHI5, hits give low values 0.982 | S. cerevisiae deletion strains, locus YOR106W, strain vam3, hits give low values 0.95 | S. cerevisiae deletion strains, locus YOR136W, strain idh2, hits give low values 0.978 | S. cerevisiae deletion strains, locus YOR144C, strain elg1, hits give low values 0.967 | S. cerevisiae deletion strains, locus YOR184W, strain ser1, hits give low values 0.879 | S. cerevisiae deletion strains, locus YOR265W, strain rbl2, hits give low values 0.98 | S. cerevisiae deletion strains, locus YOR270C, strain vph1, hits give low values 0.922 | S. cerevisiae deletion strains, locus YOR290C, strain snf2, hits give low values 0.977 | S. cerevisiae deletion strains, locus YOR316C, strain cot1, hits give low values 0.973 | S. cerevisiae deletion strains, locus YPL051W, strain arl3, hits give low values 0.937 | S. cerevisiae deletion strains, locus YPL055C, strain LGE1, hits give low values 0.981 | S. cerevisiae deletion strains, locus YPL078C, strain atp4, hits give low values 0.988 | S. cerevisiae deletion strains, locus YPL106C, strain sse1, hits give low values 0.984 | S. cerevisiae deletion strains, locus YPL240C, strain hsp82, hits give low values 0.982 | S. cerevisiae deletion strains, locus YPL241C, strain CIN2, hits give low values 0.988 | S. cerevisiae deletion strains, locus YPR119W, strain clb2, hits give low values 0.973 | S. cerevisiae deletion strains, locus YPR141C, strain kar3, hits give low values 0.963 | S. cerevisiae deletion strains, locus YPR163C, strain tif3, hits give low values 0.946 | S. cerevisiae deletion strains, locus YPR167C, strain met16, hits give low values 0.978 | S. cerevisiae deletion strains, strain wtn01, hits give low values 0.966 | S. cerevisiae strains, strain wild type, hits give low values 0.986
active: S. cerevisiae deletion strains, locus YLR262C, strain YPT6 (second series), hits give low values 0.817 | S. cerevisiae deletion strains, locus YNL071W, strain lat1, hits give low values 0.834 | S. cerevisiae deletion strains, locus YNL307C, strain MCK1, hits give low values 0.778
